Data: PMC12529666, “Dysregulation of AGO2-miRNA dynamics underlies the AGO2-associated Lessel–Kreienkamp syndrome”
Positions count from the first letter of the chain named.

B1: ACGCTTTG (ssRNA)
RNA 1: GAGUUCUACAGUCCGACGAUCCCAACACGCUUUGCACCUGGAAUUCUCGGGUGCCAA
RNA 2: UGGAGUGUGACAAUGGUGUUUG
DNA 1: GATCGTCGGACTGTAGAACTC
DNA 2: TTGGCACCCGAGAATTCCA
modifications: constant regions annealed to DNA blockers; guide miR-122 5' phosphate
B2: GCATCTCG (ssRNA)
RNA 1: B1 RNA 1 with A27G, G29A, C30U, U31C, U33C
RNA 2: UGGAGUGUGACAAUGGUGUUUG
DNA 1: GATCGTCGGACTGTAGAACTC
DNA 2: TTGGCACCCGAGAATTCCA
modifications: constant regions annealed to DNA blockers; guide miR-122 5' phosphate
B3: ATATTCTG (ssRNA)
RNA 1: B1 RNA 1 with C28U, G29A, C30U, U32C
RNA 2: UGGAGUGUGACAAUGGUGUUUG
DNA 1: GATCGTCGGACTGTAGAACTC
DNA 2: TTGGCACCCGAGAATTCCA
modifications: constant regions annealed to DNA blockers; guide miR-122 5' phosphate
B4: GCATCCCG (ssRNA)
RNA 1: B1 RNA 1 with A27G, G29A, C30U, U31C, U32C, U33C
RNA 2: UGGAGUGUGACAAUGGUGUUUG
DNA 1: GATCGTCGGACTGTAGAACTC
DNA 2: TTGGCACCCGAGAATTCCA
modifications: constant regions annealed to DNA blockers; guide miR-122 5' phosphate
B5: ATGTCCTG (ssRNA)
RNA 1: B1 RNA 1 with C28U, C30U, U31C, U32C
RNA 2: UGGAGUGUGACAAUGGUGUUUG
DNA 1: GATCGTCGGACTGTAGAACTC
DNA 2: TTGGCACCCGAGAATTCCA
modifications: constant regions annealed to DNA blockers; guide miR-122 5' phosphate
B6: ACGTTTTG (ssRNA)
RNA 1: B1 RNA 1 with C30U
RNA 2: UGGAGUGUGACAAUGGUGUUUG
DNA 1: GATCGTCGGACTGTAGAACTC
DNA 2: TTGGCACCCGAGAATTCCA
modifications: constant regions annealed to DNA blockers; guide miR-122 5' phosphate
B7: ATGTTTCG (ssRNA)
RNA 1: B1 RNA 1 with C28U, C30U, U33C
RNA 2: UGGAGUGUGACAAUGGUGUUUG
DNA 1: GATCGTCGGACTGTAGAACTC
DNA 2: TTGGCACCCGAGAATTCCA
modifications: constant regions annealed to DNA blockers; guide miR-122 5' phosphate
B8: GTGTCTTG (ssRNA)
RNA 1: B1 RNA 1 with A27G, C28U, C30U, U31C
RNA 2: UGGAGUGUGACAAUGGUGUUUG
DNA 1: GATCGTCGGACTGTAGAACTC
DNA 2: TTGGCACCCGAGAATTCCA
modifications: constant regions annealed to DNA blockers; guide miR-122 5' phosphate
B9: GTGTCTCG (ssRNA)
RNA 1: B1 RNA 1 with A27G, C28U, C30U, U31C, U33C
RNA 2: UGGAGUGUGACAAUGGUGUUUG
DNA 1: GATCGTCGGACTGTAGAACTC
DNA 2: TTGGCACCCGAGAATTCCA
modifications: constant regions annealed to DNA blockers; guide miR-122 5' phosphate
B10: GTACCTTG (ssRNA)
RNA 1: B1 RNA 1 with A27G, C28U, G29A, U31C
RNA 2: UGGAGUGUGACAAUGGUGUUUG
DNA 1: GATCGTCGGACTGTAGAACTC
DNA 2: TTGGCACCCGAGAATTCCA
modifications: constant regions annealed to DNA blockers; guide miR-122 5' phosphate
B11: ATGTTCCG (ssRNA)
RNA 1: B1 RNA 1 with C28U, C30U, U32C, U33C
RNA 2: UGGAGUGUGACAAUGGUGUUUG
DNA 1: GATCGTCGGACTGTAGAACTC
DNA 2: TTGGCACCCGAGAATTCCA
modifications: constant regions annealed to DNA blockers; guide miR-122 5' phosphate
B12: ATACCCTG (ssRNA)
RNA 1: B1 RNA 1 with C28U, G29A, U31C, U32C
RNA 2: UGGAGUGUGACAAUGGUGUUUG
DNA 1: GATCGTCGGACTGTAGAACTC
DNA 2: TTGGCACCCGAGAATTCCA
modifications: constant regions annealed to DNA blockers; guide miR-122 5' phosphate
B13: GTACTCTA (ssRNA)
RNA 1: B1 RNA 1 with A27G, C28U, G29A, U32C, G34A
RNA 2: UGGAGUGUGACAAUGGUGUUUG
DNA 1: GATCGTCGGACTGTAGAACTC
DNA 2: TTGGCACCCGAGAATTCCA
modifications: constant regions annealed to DNA blockers; guide miR-122 5' phosphate
B14: ATGCCTTG (ssRNA)
RNA 1: B1 RNA 1 with C28U, U31C
RNA 2: UGGAGUGUGACAAUGGUGUUUG
DNA 1: GATCGTCGGACTGTAGAACTC
DNA 2: TTGGCACCCGAGAATTCCA
modifications: constant regions annealed to DNA blockers; guide miR-122 5' phosphate
B15: GCATTTTG (ssRNA)
RNA 1: B1 RNA 1 with A27G, G29A, C30U
RNA 2: UGGAGUGUGACAAUGGUGUUUG
DNA 1: GATCGTCGGACTGTAGAACTC
DNA 2: TTGGCACCCGAGAATTCCA
modifications: constant regions annealed to DNA blockers; guide miR-122 5' phosphate
B16: ATACTCTA (ssRNA)
RNA 1: B1 RNA 1 with C28U, G29A, U32C, G34A
RNA 2: UGGAGUGUGACAAUGGUGUUUG
DNA 1: GATCGTCGGACTGTAGAACTC
DNA 2: TTGGCACCCGAGAATTCCA
modifications: constant regions annealed to DNA blockers; guide miR-122 5' phosphate
B17: GTGTTTTG (ssRNA)
RNA 1: B1 RNA 1 with A27G, C28U, C30U
RNA 2: UGGAGUGUGACAAUGGUGUUUG
DNA 1: GATCGTCGGACTGTAGAACTC
DNA 2: TTGGCACCCGAGAATTCCA
modifications: constant regions annealed to DNA blockers; guide miR-122 5' phosphate
B18: ATACTTTG (ssRNA)
RNA 1: B1 RNA 1 with C28U, G29A
RNA 2: UGGAGUGUGACAAUGGUGUUUG
DNA 1: GATCGTCGGACTGTAGAACTC
DNA 2: TTGGCACCCGAGAATTCCA
modifications: constant regions annealed to DNA blockers; guide miR-122 5' phosphate
B19: GCGCTTTG (ssRNA)
RNA 1: B1 RNA 1 with A27G
RNA 2: UGGAGUGUGACAAUGGUGUUUG
DNA 1: GATCGTCGGACTGTAGAACTC
DNA 2: TTGGCACCCGAGAATTCCA
modifications: constant regions annealed to DNA blockers; guide miR-122 5' phosphate
B20: ACGTCCCG (ssRNA)
RNA 1: B1 RNA 1 with C30U, U31C, U32C, U33C
RNA 2: UGGAGUGUGACAAUGGUGUUUG
DNA 1: GATCGTCGGACTGTAGAACTC
DNA 2: TTGGCACCCGAGAATTCCA
modifications: constant regions annealed to DNA blockers; guide miR-122 5' phosphate
B21: ACGTTCTG (ssRNA)
RNA 1: B1 RNA 1 with C30U, U32C
RNA 2: UGGAGUGUGACAAUGGUGUUUG
DNA 1: GATCGTCGGACTGTAGAACTC
DNA 2: TTGGCACCCGAGAATTCCA
modifications: constant regions annealed to DNA blockers; guide miR-122 5' phosphate
B22: GTATCTTG (ssRNA)
RNA 1: B1 RNA 1 with A27G, C28U, G29A, C30U, U31C
RNA 2: UGGAGUGUGACAAUGGUGUUUG
DNA 1: GATCGTCGGACTGTAGAACTC
DNA 2: TTGGCACCCGAGAATTCCA
modifications: constant regions annealed to DNA blockers; guide miR-122 5' phosphate
B23: ATATTCCG (ssRNA)
RNA 1: B1 RNA 1 with C28U, G29A, C30U, U32C, U33C
RNA 2: UGGAGUGUGACAAUGGUGUUUG
DNA 1: GATCGTCGGACTGTAGAACTC
DNA 2: TTGGCACCCGAGAATTCCA
modifications: constant regions annealed to DNA blockers; guide miR-122 5' phosphate

Tests used:
Assay in all cases: RNA Bind-n-Seq (nitrocellulose filter binding and sequencing); miR-122 guide loaded in AGO2; 60 min incubation; 30 mM Tris pH 8.0, 100 mM potassium acetate, 2 mM magnesium acetate, 0.5 mM TCEP, 0.005% NP-40, 0.01 mg/ml yeast tRNA; 3 nM AGO2-miR-122, 100 nM RNA library; 60; high values mean tight binding
Conditions in all cases: protein: recombinant; tags: His6 (N-terminal, pFastBac HTA)
AGO2 L192P = AGO2 L192P (Homo sapiens, UniProt Q9UKV8 1-859, L192P;S387D;S824A;S828D;S831D;S834A)
Procedure, shortened: (§1)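 Fold enrichment is each target's read fraction divided by its read fraction in the input library. Sf9 insect cells expressed His-tagged AGO2 from baculovirus; the protein was loaded with a synthetic guide RNA and purified by Ni-NTA and a biotinylated capture oligo. The bound RNA was extracted, reverse-transcribed, barcode-amplified and sequenced on Illumina.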

AGO2 A367P = AGO2 A367P (Homo sapiens, UniProt Q9UKV8 1-859, A367P;S387D;S824A;S828D;S831D;S834A)
Procedure, shortened: as §1

AGO2 T357M = AGO2 T357M (Homo sapiens, UniProt Q9UKV8 1-859, T357M;S387D;S824A;S828D;S831D;S834A)
Procedure, shortened: as §1

AGO2 F182del = AGO2 F182del (Homo sapiens, UniProt Q9UKV8 1-859, S387D;S824A;S828D;S831D;S834A;del182-182)
Procedure, shortened: as §1

AGO2 L192P, sequence (Q9UKV8 whole entry L192P/S387D/S824A/S828D/S831D/S834A): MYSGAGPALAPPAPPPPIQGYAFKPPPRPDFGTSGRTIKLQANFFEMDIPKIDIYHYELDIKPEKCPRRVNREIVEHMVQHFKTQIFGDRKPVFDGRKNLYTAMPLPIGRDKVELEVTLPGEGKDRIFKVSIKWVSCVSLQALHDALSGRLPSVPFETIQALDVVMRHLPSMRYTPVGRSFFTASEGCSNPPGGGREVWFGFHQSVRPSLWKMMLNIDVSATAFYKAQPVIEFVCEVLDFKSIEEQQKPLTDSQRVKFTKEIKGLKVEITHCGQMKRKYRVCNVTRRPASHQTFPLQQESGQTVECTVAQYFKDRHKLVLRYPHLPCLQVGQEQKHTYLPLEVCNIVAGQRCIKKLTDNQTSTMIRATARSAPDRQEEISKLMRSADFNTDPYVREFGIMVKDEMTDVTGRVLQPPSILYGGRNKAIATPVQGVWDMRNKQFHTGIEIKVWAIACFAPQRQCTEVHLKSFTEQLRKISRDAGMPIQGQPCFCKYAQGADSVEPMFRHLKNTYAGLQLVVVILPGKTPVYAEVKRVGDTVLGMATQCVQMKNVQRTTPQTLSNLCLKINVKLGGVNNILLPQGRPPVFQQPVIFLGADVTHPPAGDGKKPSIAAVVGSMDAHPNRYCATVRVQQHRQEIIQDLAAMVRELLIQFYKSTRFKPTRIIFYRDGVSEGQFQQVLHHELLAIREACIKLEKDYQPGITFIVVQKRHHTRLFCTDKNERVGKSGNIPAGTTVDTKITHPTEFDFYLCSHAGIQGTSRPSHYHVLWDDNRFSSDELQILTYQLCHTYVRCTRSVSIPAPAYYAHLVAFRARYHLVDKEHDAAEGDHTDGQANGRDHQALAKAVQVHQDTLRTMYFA
AGO2 T357M, sequence (Q9UKV8 whole entry T357M/S387D/S824A/S828D/S831D/S834A): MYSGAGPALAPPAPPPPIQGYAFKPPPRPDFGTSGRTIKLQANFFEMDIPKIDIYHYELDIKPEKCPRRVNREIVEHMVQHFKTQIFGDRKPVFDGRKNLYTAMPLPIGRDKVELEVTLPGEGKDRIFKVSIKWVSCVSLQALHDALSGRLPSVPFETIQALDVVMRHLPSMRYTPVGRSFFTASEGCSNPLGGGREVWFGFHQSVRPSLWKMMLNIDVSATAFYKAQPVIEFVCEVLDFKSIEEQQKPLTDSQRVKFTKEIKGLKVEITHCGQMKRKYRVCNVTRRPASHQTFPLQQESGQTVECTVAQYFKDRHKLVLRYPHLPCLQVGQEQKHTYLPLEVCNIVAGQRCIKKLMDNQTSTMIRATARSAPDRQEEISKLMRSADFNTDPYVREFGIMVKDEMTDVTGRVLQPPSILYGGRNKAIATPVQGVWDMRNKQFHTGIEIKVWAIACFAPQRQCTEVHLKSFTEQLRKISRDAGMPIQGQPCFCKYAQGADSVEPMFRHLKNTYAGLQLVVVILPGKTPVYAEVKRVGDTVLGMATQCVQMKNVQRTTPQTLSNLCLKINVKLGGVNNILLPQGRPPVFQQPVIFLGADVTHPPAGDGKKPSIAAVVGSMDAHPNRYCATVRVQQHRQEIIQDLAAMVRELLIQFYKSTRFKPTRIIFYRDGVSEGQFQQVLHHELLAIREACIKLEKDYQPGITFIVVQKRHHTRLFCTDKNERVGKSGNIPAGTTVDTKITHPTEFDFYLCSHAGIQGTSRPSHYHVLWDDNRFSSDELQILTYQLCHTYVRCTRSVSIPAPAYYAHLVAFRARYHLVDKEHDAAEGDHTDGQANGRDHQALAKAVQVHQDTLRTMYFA
AGO2 A367P, sequence (Q9UKV8 whole entry A367P/S387D/S824A/S828D/S831D/S834A): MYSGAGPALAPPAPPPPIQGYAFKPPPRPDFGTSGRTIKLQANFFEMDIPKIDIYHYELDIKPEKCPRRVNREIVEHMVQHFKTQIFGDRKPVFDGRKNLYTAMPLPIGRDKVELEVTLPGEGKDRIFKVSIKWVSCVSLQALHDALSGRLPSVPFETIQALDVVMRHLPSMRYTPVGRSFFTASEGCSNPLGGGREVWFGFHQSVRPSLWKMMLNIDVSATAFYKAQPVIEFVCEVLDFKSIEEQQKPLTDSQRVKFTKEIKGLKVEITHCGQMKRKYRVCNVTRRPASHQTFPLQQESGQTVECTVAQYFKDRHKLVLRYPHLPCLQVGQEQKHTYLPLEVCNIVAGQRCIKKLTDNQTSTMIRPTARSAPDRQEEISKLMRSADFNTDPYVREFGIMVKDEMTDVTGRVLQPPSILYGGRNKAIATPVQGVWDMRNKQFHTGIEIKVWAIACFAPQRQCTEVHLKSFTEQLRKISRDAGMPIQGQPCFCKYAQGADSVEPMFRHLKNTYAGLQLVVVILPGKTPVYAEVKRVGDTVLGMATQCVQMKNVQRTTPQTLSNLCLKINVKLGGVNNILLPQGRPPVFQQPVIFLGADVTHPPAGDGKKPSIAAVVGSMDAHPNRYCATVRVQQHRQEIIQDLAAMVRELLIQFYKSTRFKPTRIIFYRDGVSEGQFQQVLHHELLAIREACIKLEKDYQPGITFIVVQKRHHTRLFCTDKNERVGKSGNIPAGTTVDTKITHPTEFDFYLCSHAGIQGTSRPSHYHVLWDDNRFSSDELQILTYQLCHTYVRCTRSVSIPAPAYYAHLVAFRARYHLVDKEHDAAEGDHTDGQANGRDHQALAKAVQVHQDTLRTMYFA
AGO2 F182del, sequence (Q9UKV8 other isoform, or with tags, fused parts or gaps S387D;S824A;S828D;S831D;S834A;del182-182): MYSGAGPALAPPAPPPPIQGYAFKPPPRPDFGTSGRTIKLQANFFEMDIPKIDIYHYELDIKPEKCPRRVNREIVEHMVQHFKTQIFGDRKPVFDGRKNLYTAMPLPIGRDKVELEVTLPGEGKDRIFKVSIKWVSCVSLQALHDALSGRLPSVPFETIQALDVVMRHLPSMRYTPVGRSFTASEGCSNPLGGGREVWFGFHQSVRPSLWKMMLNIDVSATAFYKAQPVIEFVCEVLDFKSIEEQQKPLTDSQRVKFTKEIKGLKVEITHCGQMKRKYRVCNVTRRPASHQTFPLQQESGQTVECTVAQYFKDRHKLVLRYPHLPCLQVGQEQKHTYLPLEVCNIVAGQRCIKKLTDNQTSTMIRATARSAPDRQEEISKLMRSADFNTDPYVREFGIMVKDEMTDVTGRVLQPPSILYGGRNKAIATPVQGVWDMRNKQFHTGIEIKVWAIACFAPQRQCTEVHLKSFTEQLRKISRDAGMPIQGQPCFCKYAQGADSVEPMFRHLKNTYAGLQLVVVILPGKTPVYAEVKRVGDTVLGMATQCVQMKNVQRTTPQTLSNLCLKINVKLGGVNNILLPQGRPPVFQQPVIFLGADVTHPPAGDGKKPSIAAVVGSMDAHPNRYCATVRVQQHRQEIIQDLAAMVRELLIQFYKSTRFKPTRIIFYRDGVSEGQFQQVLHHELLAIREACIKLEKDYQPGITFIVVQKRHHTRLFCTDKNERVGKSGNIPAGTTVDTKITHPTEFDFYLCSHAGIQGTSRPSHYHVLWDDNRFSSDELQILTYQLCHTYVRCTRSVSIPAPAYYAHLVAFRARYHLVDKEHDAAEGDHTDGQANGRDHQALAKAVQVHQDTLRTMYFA

Binder | binding signal (AGO2 L192P) | binding signal (AGO2 A367P) | binding signal (AGO2 T357M) | binding signal (AGO2 F182del)
B1 | 0.36 fold enrichment over input | 0.134 fold enrichment over input | 0.52 fold enrichment over input | –
B2 | 0.321 fold enrichment over input | 0.121 fold enrichment over input | 0.4 fold enrichment over input | –
B3 | 0.389 fold enrichment over input | 0.137 fold enrichment over input | 0.54 fold enrichment over input | –
B4 | 0.376 fold enrichment over input | 0.143 fold enrichment over input | 0.478 fold enrichment over input | –
B5 | 0.343 fold enrichment over input | 0.122 fold enrichment over input | 0.425 fold enrichment over input | –
B6 | 0.342 fold enrichment over input | 0.136 fold enrichment over input | 0.495 fold enrichment over input | –
B7 | 0.353 fold enrichment over input | 0.123 fold enrichment over input | 0.462 fold enrichment over input | –
B8 | 0.335 fold enrichment over input | 0.131 fold enrichment over input | 0.447 fold enrichment over input | –
B9 | 0.345 fold enrichment over input | 0.125 fold enrichment over input | 0.468 fold enrichment over input | –
B10 | 0.347 fold enrichment over input | 0.128 fold enrichment over input | 0.482 fold enrichment over input | –
B11 | 0.352 fold enrichment over input | 0.121 fold enrichment over input | 0.475 fold enrichment over input | –
B12 | 0.364 fold enrichment over input | 0.126 fold enrichment over input | 0.522 fold enrichment over input | –
B13 | 0.425 fold enrichment over input | 0.181 fold enrichment over input | 0.539 fold enrichment over input | –
B14 | 0.356 fold enrichment over input | 0.131 fold enrichment over input | 0.51 fold enrichment over input | –
B15 | 0.36 fold enrichment over input | 0.127 fold enrichment over input | 0.449 fold enrichment over input | –
B16 | 0.437 fold enrichment over input | 0.187 fold enrichment over input | 0.545 fold enrichment over input | 0.128 fold enrichment over input
B17 | 0.344 fold enrichment over input | 0.129 fold enrichment over input | 0.483 fold enrichment over input | –
B18 | 0.38 fold enrichment over input | 0.138 fold enrichment over input | 0.553 fold enrichment over input | –
B19 | 0.333 fold enrichment over input | 0.137 fold enrichment over input | 0.462 fold enrichment over input | –
B20 | 0.332 fold enrichment over input | 0.141 fold enrichment over input | 0.443 fold enrichment over input | –
B21 | 0.334 fold enrichment over input | 0.128 fold enrichment over input | 0.445 fold enrichment over input | –
B22 | 0.32 fold enrichment over input | 0.127 fold enrichment over input | 0.448 fold enrichment over input | –
B23 | 0.389 fold enrichment over input | 0.136 fold enrichment over input | 0.541 fold enrichment over input | –
